# Screening data: PubChem BioAssay, National Center for Advancing Translational Sciences (NCATS)
# Pf growth 96h = P. falciparum growth inhibition at 96 hour, primary screen for plastid delayed-death inhibitors; P. falciparum luciferase reporter growth, 96 h; Potency, µM (series often up to 28.7 µM), inactives show at the top dose activity change, negative = inhibition, most hits filed as inhibitors; actives 6.9% (n = 320,000); note: potency is the fitted concentration of half-maximal effect; % is set by controls: 0 for no effect and ±100 for the full control effect
#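 Cell-based qHTS: luciferase-tagged P. falciparum in erythrocytes (2% hematocrit, 0.05% parasitemia final) incubated with compounds for 96 hours, 37 C, 5% CO2; luciferase detection reagent then added and luminescence measured.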
# Shiga toxin inh = blocks Shiga toxin action in Vero cells. Vero cells, Shiga toxin protein synthesis inhibition reporter. inhibition, % at 38.7 µM. actives 9.2% (n = 290,000); in the data active = inhibition mostly above about 28%, no sharp cut-off; inactive = mostly below about 43%; note: 0% is about no effect
# Pf growth 48h = P. falciparum growth inhibition at 48 hours (one generation); P. falciparum luciferase growth in erythrocytes, 48 h; Potency, µM (titrated, usually from 28.7 µM), for the others: at the top dose activity change, negative = inhibition, actives largely listed as inhibitors; actives 5.9% (n = 310,000); AID 504832; note: potency is the fitted concentration of half-maximal effect; % is set by controls: 0 for no effect and ±100 for the full control effect
#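 Parasite viability was followed by luminescence of a genomically integrated firefly luciferase. Cultures held 0.1% parasitemia at 2% hematocrit (final), incubated under 5% CO2 at 37 C.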
# HCV inh = HCV inhibition; Huh7.5.1 HCVcc-Cre infection, luciferase reporter, 44 h; Potency, µM (titrated, usually from 41.8 µM), without a hit: at the top dose activity change, negative = inhibition, usual class: inhibitors; actives 3.4% (n = 340,000); note: potency is the fitted concentration of half-maximal effect; % is set by controls: 0 for no effect and ±100 for the full control effect
#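 Infectious HCV cell culture screen: compound-treated cells (1,000/well, pre-plated 4 h) are infected with HCVcc-Cre at roughly 0.5 moi and grown 44 h. Infection is quantified by luciferase signal after 15 min substrate incubation at room temperature.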
# Cycloheximide cs = counter-screen for Shiga toxin inhibitors: cycloheximide protein synthesis inhibition; cell reporter, cycloheximide protein synthesis inhibition counterscreen; max response, %; actives 12% (n = 300,000); AID 2314; in the data active = max response mostly above about 13%, no sharp cut-off; inactive = mostly below about 14%; note: read at 38.3 µM for the half of the compounds with a filed dose; 0% is about no effect
# HCMV antiviral = blocks human cytomegalovirus replication; HFF cells, HCMV-luciferase reporter, 72 h; hits give low values; activity change, negative = inhibition, % at 57.5 µM; actives 4.5% (n = 410,000); AID 1259415; in the data active = activity change below about -60%; inconclusive = no clear call, values can overlap the other calls; inactive = above about -39%; note: % is set by controls: 0 for no effect and ±100 for the full control effect
#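 Two compound doses tested in HFFs infected with HCMV-luciferase, MOI 1 PFU/cell, 72 h at 37C. Lysate luminescence read with OneGlo; data normalized against buffer-only and 10uM Salinomycin inhibitor controls.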
# An asterisk follows results filed as active; ? = inconclusive; . = no result given; [ ] = dose if it differs, or a comment. Sampled rows, rich in hits. Any-hit rate of the full collection: about 21%. Unless noted, calls come from the whole dose curve; as a rule, active = well fitted inhibition curve with a large enough effect; inconclusive = small, poorly fitted or top-dose-only effect, or another doubt; inactive = no such curve, though single readings can be large or run the other way.
SMILES,Pf growth 96h,Shiga toxin inh,Pf growth 48h,HCV inh,Cycloheximide cs,HCMV antiviral
CCOC(=O)c1nccnc1C(=O)Nc1ccc(C(F)(F)F)cc1,31.2%,-9.1,-8.3%,0.5%,0.5,9.7
Cc1nn(-c2ccccc2)c(N)c1C1(O)C(=O)Nc2ccc([N+](=O)[O-])cc21 (stereo not given),-13.6%,-3.9,3.5%,22.2%,-1.5,-12.2
CCc1cc2c(=O)n(Cc3ccco3)c(SCC(=O)N3CCCc4ccccc43)nc2s1,13.7%,47.5,9.28µM*,10µM*,19.5*,17.7
CCCc1nc([N+](=O)[O-])c(S(=O)(=O)c2ccccc2)n1CC(C)C,11.7µM*,-5.3,9.28µM*,?,-2.5,-92.9*
O=C(NC(=S)Nc1cccc(O)c1)c1ccco1,146.5%,94.4*,84.5%,?,54.0*,-34.6
CCOC(=O)NC(=O)CSc1nc(C)cc(C(F)(F)F)c1C#N,-23.9%,83.7*,-1.0%,-6.8%,31.0*,-3.7
CCC(CC)C(=O)Nc1nnc(S(=O)(=O)N2CCCC2)s1,?,28.3,9.8%,13.3%,-2.0,?
COc1ccc2oc(=O)c(-c3nnc(N)s3)cc2c1,?,44.8*,8.9%,5.5%,18.1*,43.9
CCC1=C(OC(=O)N(CC)CC)N2C(=O)OC(=NCCOC)[C@]2(Cc2ccccc2)[C@H]2C1=CC[C@H]1C(=O)N(CC)C(=O)[C@H]12,?,-12.7,13.1µM*,1.4%,-3.4,30.3
Cc1cc(CNC(=O)COc2ccccc2)c2ccccc2n1,38.0%,80.4,8.5%,-25.4%,17.2*,18.8
CCN(CC)CCOCCOc1cc(C)c(Cl)c(C)c1,-16.3%,-8.9,.,11.2µM*,-3.9,-72.3*
Cc1ccc(OCC(=O)NNc2c3ccccc3nc3ccccc23)cc1,?,8.1,9.28µM*,1µM*,-1.5,-95.0*
COc1ccc(-c2[nH]ncc2N=Nc2cc(C)cc(C)c2)cc1,?,-4.8,?,2.24µM*,3.4,10.3
C=CCn1c(NCc2ccccc2OC)nc2ccccc21,?,32.1,60.9%,-5.9%,17.5*,-9.7
COc1ccc(Oc2ccc(N/C=C3/CCCC3=O)cc2)cc1,74.8%,-25.7,?,?,13.5,-17.8
C#CCN(C[C@@H](CC(C)C)NC(=O)OC(C)(C)C)S(=O)(=O)c1ccc(Br)cc1F,.,.,.,?,.,-18.6
COc1cc(C=O)ccc1OS(=O)(=O)c1ccccc1[N+](=O)[O-],-27.6%,22.1,12.0%,12.6%,22.3*,164.8
CC(=O)c1cc2c(cc1NS(=O)(=O)c1ccccc1F)OCO2,-13.1%,-6.9,?,-10.4%,-3.8,27.6
O=C(c1ccccc1)c1coc2ccc(O)c(Cl)c12,-7.1%,117.6*,-24.3%,.,67.4*,28.4
Oc1cccnc1SCc1ccccc1,109.4%,.,25.1%,18.5%,.,15.5
CS(=O)(=O)Nc1ccc(C2=NN(C(=O)c3ccco3)C(c3ccco3)C2)cc1 (stereo not given),?,-15.4,?,-12.5%,1.8,0.2
Cc1ccc(C2=CC(=O)N(CCN)C2)cc1,.,.,.,.,.,32.3
Clc1nc(CN2CCCCC2)nc2sc3c(c12)CCCC3,?,30.2,-10.2%,-17.3%,30.9,-6.4
Cc1ccc(C)c(NC(=O)c2cnc(N3CCCC3)nc2C)c1,.,.,.,.,.,-13.6
O=C(NCc1ccco1)C1C(=O)Nc2ccccc2C(=O)N1C1CCCCC1 (stereo not given),.,.,.,.,.,1.3
SMILES,Pf growth 96h,Shiga toxin inh,Pf growth 48h,HCV inh,Cycloheximide cs,HCMV antiviral
CC(=O)c1cccc(NC(=O)c2ccc3c(c2)CCN3S(=O)(=O)c2ccccc2)c1,11.7µM*,42.0,?,3.0%,24.3*,-23.3
CCc1nc(N2CCN(S(=O)(=O)c3ccc(Br)cc3)CC2)c2c(C)c(C)sc2n1,.,.,.,12.6µM*,.,-4.1
Cc1ccc(S(=O)(=O)N2CCCC2)cc1[N+](=O)[O-],?,-9.6,-16.6%,36.2%,0.7,-7.0
CCc1ccc(-n2nc(C)c3c2NC(=O)CSC3c2ccccc2C)cc1 (stereo not given),.,.,.,.,.,-79.6*
CCCCOc1ccc(C(=O)Nc2ccc3c(c2)CCCN3C(=O)c2cccs2)cc1,.,.,.,.,.,-87.4*
COCc1cc(C)nc2sc(C(=O)NCCO)c(-n3cccc3)c12,?,20.7,-1.1%,-18.9%,10.3,-12.2
O=C1CCC[C@H]2[C@@H](Cc3ccccc3)[C@H](NCc3cccs3)CC[C@]23CCCN13,.,.,.,.,.,19.6
CCOC(=O)C1=C(CN2CC(C)CC(C)C2)NC(=O)NC1c1ccc2c(c1)OCO2 (stereo not given),-19.9%,-14.7,?,?,-2.1,?
Cc1cc2oc(C(=O)NCC(c3ccco3)N3CCCC3)c(C)c2cc1C (stereo not given),.,.,.,.,.,9.7
Cc1cccc(N(C(=O)CCC(=O)Nc2nccs2)C(C(=O)NC(C)(C)C)c2ccc(O)cc2)c1 (stereo not given),16.2%,11.0,?,-12.8%,-0.5,-19.2
NNC(=O)c1cc(-c2ccc(N)cc2)nc2ccc(Br)cc12,?,-3.1,?,-0.2%,-2.5,16.0
COc1ccccc1-n1cnnc1SCC(=O)NCC1CCCO1 (stereo not given),48.6%,-4.6,14.1%,19.0%,-2.0,?
Cc1cc2c(cn1)C(CCC#N)(CCC#N)c1ccccc1-2,25.3%,-3.6,-16.3%,17.5%,9.6,2.3
CCCn1cc(CN2CCC(Oc3ccc(C(=O)N4CCCC4)cc3)CC2)c(C)n1,10.4µM*,-2.6,-16.3%,-2.8%,2.4,0.0
CN(C)c1ccc(-c2ccc(C3C4C=CCCC4(C)C(=O)N3Cc3ccccc3)c(F)c2)cc1 (stereo not given),.,18.0,.,.,22.0,.
CS(=O)(=O)Nc1ccc(C2=NN(C(=O)c3ccco3)C(c3cccc(F)c3)C2)cc1 (stereo not given),?,-20.5,13.1µM*,?,6.4,?
CC(=O)c1c(C)[nH]c(C(=O)Nc2ccc(F)c(F)c2F)c1C,?,71.3*,13.1µM*,?,6.1,108.7
COc1ccc(S[C@]2(C(=O)NCC(F)(F)F)CC(=O)N[C@@H]2c2ccc(OC)cc2)cc1,.,.,.,.,.,0.6
O=C(NCC1(N2CCOCC2)CCCCC1)c1ccc(Cl)c(S(=O)(=O)NCc2ccco2)c1,25.7%,-8.1,6.57µM*,-6.2%,7.7,-19.4
CCOc1ccc(NS(=O)(=O)N(C)C)cc1,.,-17.4,6.8%,2.3%,-2.7,1.4
